# Reference: PubChem BioAssay (NCI)
# Values joined by “and” are separate entries in the source; they are usually repeats but may differ in a detail not shown here. Equal entries are not always repeated. About 83,000 compounds went through this panel and 20% of them were active in at least one assay; those are over-represented in the sample as a whole.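 In brief: 96-well plates, 48 h treatment, single concentration, percent growth endpoint.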 A number with no mark means an inactive call. Active and inactive are the calls of the source. Rule for the calls: active = growth percent below 10; inactive = the rest.
# Tested on: MDA-MB-468 breast
# Assay: NCI-60 one-dose screen, 48 h (100 = growth as untreated, 0 = no growth, -100 = all killed)
# Conditions: 10 µM unless noted
row,Structure (SMILES),growth
1,CCc1c2c(nc3ccc(OC(=O)OCc4ccc(B5OC(C)(C)C(C)(C)O5)cc4)cc13)-c1cc3c(c(=O)n1C2)COC(=O)[C@]3(O)CC,-33.6% (active)
2,COc1ccc2c(c1)c(-c1noc(C(=O)c3cn(C)c4ncc(Br)cc34)n1)cn2C,76.1%
3,c1ccc2c(CC3=NCCN3)cccc2c1,92.3% and 101%
4,O=C1/C(=C/c2ccc([N+](=O)[O-])cc2)CN(C(=O)CCN2CCC(=NO)CC2)C/C1=C\c1ccc([N+](=O)[O-])cc1,-33.6% (active)
5,CCC(C)(C)C(=O)O[C@H]1C[C@@H](C)C=C2C=C[C@H](C)[C@H](CC[C@@H]3CC(SCCN)CC(=O)O3)[C@H]21 (stereo not given in full),90.3%
6,CC(C(=O)O)n1cc(C#N)c(=O)[nH]c1=O (stereo not given),103% and 107%
7,COCCN1CCN(Cc2ccc(-c3n[nH]c4c3C(=O)c3c(NC(=O)NN5CCOCC5)cccc3-4)cc2)CC1,-45.1% (active)
8,CCOc1c(B(O)O)cccc1-c1nc2ccc3[nH]ncc3c2c2c1CCCC2,51.1%
9,C=C(C)[C@@H]1CC[C@]2(C=NCCCNCCCCNCCCN)CC[C@]3(C)[C@H](CC[C@@H]4[C@@]5(C)CCCNC(C)(C)[C@@H]5CC[C@]43C)[C@@H]12,98.5%
10,Cc1cn(-c2cc(F)cc(NC(=O)c3ccc(C)c(Nc4nccc(-c5cccnc5)n4)c3)c2)cn1,-63.4% (active)
11,CCCCC1=C(P(=O)(O)O)N[C@H](C(=O)O)CS1,89.1%
12,S=c1[nH]cccc1-c1nnc2n1Nc1nc3ccc(Cl)cc3cc1CS2,109%
13,COC(=O)N[C@@H](C)CNc1nccc(-c2cn(C(C)C)nc2-c2cc(Cl)cc(NS(C)(=O)=O)c2F)n1,99.4%
14,COc1cc(C2CC(=O)c3c(C)nn(-c4nc5ccccc5[nH]4)c3C2)cc(OC)c1OC (stereo not given),82%
15,O=C1c2cc3c(cc2-c2c1c1ccc(Cl)cc1c(=O)n2C[C@H](O)CO)OCO3,-53.8% (active)
16,CC(C)c1[nH]nc2c(NCc3ccc(-c4ccccn4)cc3)nc(SCCN(C)C)nc12,-50.1% (active)
17,Cc1cc(C)c2nc(Nc3nc(C)c(C)c(=O)[nH]3)nc(C)c2c1,-35.8% (active)
18,O=C1Nc2ccccc2/C1=N/N1C(=O)CN(CCCl)C1=O,107%
19,CC(C)/C=N/NC(N)=S,19.3%
20,COc1ccc(NC(=O)c2sc3c(=O)[nH]c(C(F)(F)F)nc3c2C)cc1,131%
21,NS(=O)(=O)c1ccc(-n2nc(-c3ccc(Cl)cc3)ccc2=O)cc1,56.9%
22,C/C=C1\SC(=S)NC1=O,114%
23,CCOC(=O)C1C(=O)OC2CCCCC21 (stereo not given),110%
24,NC(=S)N/N=C\c1nccc2c(C(F)(F)C(F)(F)C(F)(F)F)cccc12,-69.7% (active)
25,Cn1ncc2ccc(-c3nc(-c4ccccc4)[nH]c3-c3n[nH]c(=O)n3C3CC3)cc21,104%
